Data published in PubChem BioAssay.
Active and inactive are the calls of the source. Unless noted, how the calls were made is not given here.

Assays:
[1] = HepG2 liver cancer cell viability effects, profiling panel, resazurin fluorescence, 24 h, PK04 Diversity Set (AID 1172); details: higher = more signal
[2] = basal S. cerevisiae growth modulation, no modifier, primary screen, OD600, strain BY4716, 24 h, basal condition (AID 1173); details: OD600, 24 h, higher = more signal, called active from +8 up or from −8 down
[3] = MM1S myeloma cell viability, profiling panel, resazurin fluorescence, basal, 24 h, PK04 Diversity Set (AID 1174); details: higher = more signal, called active from +8 up or from −8 down;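 further: MM1S multiple myeloma cell line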
[4] = biological target: Dihydroorotate dehydrogenase (quinone), mitochondrial (Plasmodium falciparum (isolate 3D7)) (UniProt Q08210); assay: PfDHODH enzyme inhibitors, primary screen, biochemical, C-terminal His tag, absorbance 600 nm (AID 1175); details: DCIP absorbance 600 nm, higher = more signal, called active from +8 up or from −8 down;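 further: recombinant parasite enzyme with a five histidine tag at its C terminus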
Chain of Dihydroorotate dehydrogenase (quinone), mitochondrial (Plasmodium falciparum (isolate 3D7)) (Q08210 whole entry, looked up): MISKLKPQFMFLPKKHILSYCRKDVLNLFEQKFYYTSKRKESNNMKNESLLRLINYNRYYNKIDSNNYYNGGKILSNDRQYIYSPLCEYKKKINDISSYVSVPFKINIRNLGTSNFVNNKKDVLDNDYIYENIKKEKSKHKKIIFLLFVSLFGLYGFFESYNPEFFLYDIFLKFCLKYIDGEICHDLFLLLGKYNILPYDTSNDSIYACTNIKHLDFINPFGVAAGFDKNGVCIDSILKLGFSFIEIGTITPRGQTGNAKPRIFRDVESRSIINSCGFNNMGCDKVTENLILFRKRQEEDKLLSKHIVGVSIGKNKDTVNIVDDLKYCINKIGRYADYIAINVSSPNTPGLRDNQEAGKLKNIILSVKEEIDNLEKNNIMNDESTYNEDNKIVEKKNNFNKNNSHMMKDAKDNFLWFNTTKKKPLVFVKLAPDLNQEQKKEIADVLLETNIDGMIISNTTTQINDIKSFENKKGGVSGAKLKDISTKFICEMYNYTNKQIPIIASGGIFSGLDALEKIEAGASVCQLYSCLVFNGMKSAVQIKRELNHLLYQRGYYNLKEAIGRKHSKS

[5] = P. aeruginosa biofilm formation inhibitors, primary screen, strain PAO1, LB-PBS medium, absorbance 600 nm (AID 1176); details: P. aeruginosa PAO1 growth/biofilm, A600, 12 h; higher = more signal
[6] = S. cerevisiae RM11-1a growth modifiers, primary screen, strain RM11-1a, OD600, basal, 24 h (AID 1177); details: OD600, 24 h, higher = more signal, called active from +8 up or from −8 down;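 further: cultures grown under basal conditions with no added stressor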
[7] = E. coli acrAB mutant growth effects, primary screen, E. coli filamentation inducers, strain DRC39, OD650, 24 h (AID 1178); details: higher = more signal, called active from +8 up or from −8 down;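 further: growth measured as culture turbidity by optical density at 650 nm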
[8] = E. coli acrAB mutant growth effects, primary screen, E. coli filamentation inducers, strain DRC39, OD650, 48 h (AID 1179);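 further: screen aims at cell division blockers that make cells filament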; details: E. coli DRC39 delta-acrAB growth, higher = more signal, called active from +8 up or from −8 down
[9] = RPMI8226 myeloma cell viability, profiling panel, resazurin fluorescence, basal, 24 h, PK04 Diversity Set (AID 1180); details: higher = more signal;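 further: RPMI8826 multiple myeloma cell line at 5000 cells per well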
[10] = biological target: E3 ubiquitin-protein ligase XIAP (Homo sapiens) (UniProt P98170); assay: XIAP binders, primary screen, biophysical, small-molecule microarray, fluorescence 635 nm (AID 1181); details: small-molecule microarray binding, higher = more signal;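 further: score merges 667 nm emission and signal to noise over triplicate slides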
Chain of E3 ubiquitin-protein ligase XIAP (Homo sapiens) (P98170 whole entry, looked up): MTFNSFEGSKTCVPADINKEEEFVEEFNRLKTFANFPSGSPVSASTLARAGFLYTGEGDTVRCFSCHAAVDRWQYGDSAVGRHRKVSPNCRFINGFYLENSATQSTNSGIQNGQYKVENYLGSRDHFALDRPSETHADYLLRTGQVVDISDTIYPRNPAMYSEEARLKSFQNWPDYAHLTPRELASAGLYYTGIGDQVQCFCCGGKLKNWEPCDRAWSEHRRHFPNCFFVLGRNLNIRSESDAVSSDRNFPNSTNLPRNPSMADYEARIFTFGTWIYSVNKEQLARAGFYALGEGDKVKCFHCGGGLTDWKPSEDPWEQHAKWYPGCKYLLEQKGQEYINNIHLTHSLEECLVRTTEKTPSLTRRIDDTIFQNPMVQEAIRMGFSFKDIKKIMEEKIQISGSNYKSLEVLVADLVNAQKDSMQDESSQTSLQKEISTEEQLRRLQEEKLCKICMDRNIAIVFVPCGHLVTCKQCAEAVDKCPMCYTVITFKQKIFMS

[11] = test system: XIP peptide (Xip251-270) binding; assay: small-molecule binders of XIP peptide, primary screen, biochemical, small-molecule microarray, fluorescence 635/667 nm, 0.1 µg/mL protein (AID 1182); details: fluorescent protein binding, 635 nm, higher = more signal, called active from +8 up or from −8 down
[12] = test system: XIP peptide (Xip251-270); assay: small-molecule binders of XIP peptide, primary screen, biochemical, small-molecule microarray, fluorescence 635/667 nm, 0.5 µg/mL protein (AID 1183); details: small-molecule microarray binding, fluorescence 635 nm; higher = more signal
[13] = Plasmodium falciparum growth inhibition, primary screen, strain 3D7, DAPI fluorescence, 100 nL (AID 1184);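 further: parasites grown inside human red blood cells in medium with human serum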; details: P. falciparum 3D7 growth, 3 d, higher = more signal
[14] = biological target: Homeobox protein Hox-A13 (Mus musculus) (UniProt Q62424); assay: inhibitors of HoxA13-DNA binding, primary screen, biochemical, fluorescence polarization, labeled oligonucleotide (AID 1185); details: 15 min, higher = more signal, called active from +8 up or from −8 down
Chain of Homeobox protein Hox-A13 (Mus musculus) (Q62424 whole entry, looked up): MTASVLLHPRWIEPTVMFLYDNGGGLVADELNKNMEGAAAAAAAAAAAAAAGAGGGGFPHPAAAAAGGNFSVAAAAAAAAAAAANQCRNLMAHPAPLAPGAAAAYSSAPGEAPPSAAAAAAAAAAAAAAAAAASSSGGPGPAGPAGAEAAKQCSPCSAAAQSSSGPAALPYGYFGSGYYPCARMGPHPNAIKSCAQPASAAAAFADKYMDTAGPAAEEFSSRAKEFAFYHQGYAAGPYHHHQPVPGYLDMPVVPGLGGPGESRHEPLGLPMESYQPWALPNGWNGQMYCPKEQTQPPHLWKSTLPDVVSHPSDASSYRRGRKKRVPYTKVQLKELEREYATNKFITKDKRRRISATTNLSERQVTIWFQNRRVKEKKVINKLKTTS

[15] = inhibitors of hydroxyurea-induced Chk1 phosphorylation, primary screen, imaging, HeLa, phospho-Chk1 antibody, percent positive cells (AID 1186); details: hydroxyurea-induced phospho-Chk1 immunofluorescence imaging, higher = more signal
[16] = inhibitors of hydroxyurea-induced Chk1 phosphorylation, primary screen, imaging, HeLa, phospho-Chk1 nuclear intensity (AID 1187); details: hydroxyurea-induced phospho-Chk1 immunofluorescence imaging, higher = more signal

Structure (SMILES)	z-score [1]	z-score [2]	z-score [3]	composite z-score [4]	z-score [5]	z-score [6]	z-score [7]	z-score [8]	z-score [9]	composite z-score [10]	composite z-score [11]	composite z-score [12]	z-score [13]	z-score [14]	z-score [15]	z-score [16]
Cc1ccc(N2C(=O)c3ccccc3[C@@H](C(=O)NCCCN(C)C)[C@@H]2c2ccc(CO)cc2)nc1	0.258	-0.957 (inactive)	-0.252 (inactive)	-0.746 (inactive)	-0.397 (inactive)	-0.64 (inactive)	-0.152 (inactive)	0.327 (inactive)	0.262	-0.102	1.9 (inactive)	0.148	-0.235	-2.34 (inactive)	0.026 (inactive)	-0.303 (inactive)
Cc1ccc(S[C@]2(C(=O)O)CC(=O)N(C3CCCCC3)[C@@H]2c2ccc(CO)cc2I)cc1	0.465	-1.67 (inactive)	-0.353 (inactive)	-0.664 (inactive)	-0.137 (inactive)	-0.92 (inactive)	0.475 (inactive)	0.0129 (inactive)	-0.74	-0.0525	2.84 (inactive)	0.526	-0.348	-5.25 (inactive)	0.542 (inactive)	0.675 (inactive)
[N-]=[N+]=NCc1ccccc1C[C@@]1(C(N)=O)N=C(c2ccc(OCCCO)cc2)O[C@@H]1c1ccccc1	0.0565	-0.165 (inactive)	-1.22 (inactive)	-0.239 (inactive)	0.563 (inactive)	0.115 (inactive)	0.0937 (inactive)	-1.12 (inactive)	-1.37	-0.11	0.755 (inactive)	0.237	-1.83	-5.03 (inactive)	0.107 (inactive)	0.221 (inactive)
COC(=O)[C@@H]1N=C(c2ccc(OCCCO)cc2)O[C@@H]1c1ccccc1	1.64	-2.99 (inactive)	1.09 (inactive)	-0.103 (inactive)	-0.484 (inactive)	-0.763 (inactive)	0.714 (inactive)	0.129 (inactive)	1.5	0.761	0.178 (inactive)	0.759	-0.641	-4.34 (inactive)	-0.4 (inactive)	-0.301 (inactive)
[N-]=[N+]=Nc1ccccc1[C@@H]1OC(c2ccc(OCCCO)cc2)=N[C@]1(Cc1ccccc1)C(=O)O	0.841	0.307 (inactive)	0.492 (inactive)	1.72 (inactive)	-0.664 (inactive)	2.5 (inactive)	2.46 (inactive)	0.921 (inactive)	0.514	0.0269	0.315 (inactive)	0.721	-1.85	-4.29 (inactive)	-0.178 (inactive)	0.168 (inactive)
C=CC[C@@H](OC(=O)Nc1ccc(OC)cc1)c1ccc(O)c(F)c1	-1.33	-16.3 (active)	-1.32 (inactive)	-2.55 (inactive)	0.79 (inactive)	-22 (active)	0.924 (inactive)	0.41 (inactive)	-0.895	-0.0441	1.29 (inactive)	-1.1	0.765	-3.65 (inactive)	0.0919 (inactive)	0.0113 (inactive)
C=C[C@@H](CO)N(Cc1ccc(OC)cc1)S(=O)(=O)c1ccc(Br)cc1	1.04	-5.71 (inactive)	-0.495 (inactive)	-2.32 (inactive)	-0.152 (inactive)	-1.99 (inactive)	1.66 (inactive)	1.88 (inactive)	-0.455	-0.434	-0.798 (inactive)	-0.315	-0.0153	-3.98 (inactive)	-0.289 (inactive)	-0.157 (inactive)
C=C(COC)C(=O)CC[C@@H](OC(C)=O)c1cccc(OCCO)c1	-0.434	0.823 (inactive)	-0.0743 (inactive)	0.0704 (inactive)	-0.329 (inactive)	1.17 (inactive)	0.858 (inactive)	0.503 (inactive)	-0.929	-0.263	0.309 (inactive)	-0.0276	-0.988	-3.69 (inactive)	0.367 (inactive)	-0.113 (inactive)
CC1CC/C=C\[C@H]2OC34C=CCN(C(C)C)C(=O)[C@H]3N(CCO)C(=O)[C@@H]4C2C(=O)O1 (some centres undefined)	-0.961	0.486 (inactive)	0.802 (inactive)	0.705 (inactive)	-0.413 (inactive)	0.651 (inactive)	0.764 (inactive)	0.341 (inactive)	0.838	0.0484	-0.319 (inactive)	-0.472	-1.22	-2.91 (inactive)	0.147 (inactive)	0.0498 (inactive)
C=CCC(OC(C)=O)[C@@H]1[C@@H](N(Cc2ccc(-c3ccccc3)cc2)C(=O)c2ccc(-c3ccccc3)cc2)c2cc(OCCCO)ccc2N1C(=O)c1ccc2ccccc2c1 (some centres undefined)	-0.723	0.416 (inactive)	0.149 (inactive)	-0.746 (inactive)	0.35 (inactive)	-0.583 (inactive)	-0.91 (inactive)	-0.756 (inactive)	-0.205	0.0423	-0.29 (inactive)	-0.482	0.248	-0.68 (inactive)	0.215 (inactive)	-0.144 (inactive)
CCOC(=O)C1=CC[C@@H](c2ccccc2)N(S(=O)(=O)c2ccc(C)cc2)[C@H]1c1ccccc1	-0.356	1.92 (inactive)	-0.564 (inactive)	1.03 (inactive)	0.85 (inactive)	1.75 (inactive)	-0.544 (inactive)	-0.244 (inactive)	-1.33	0.0512	0.267 (inactive)	0.528	-1.67	0.268 (inactive)	0.339 (inactive)	-1.24 (inactive)
O=c1cccc(-c2ccc([N+](=O)[O-])cc2)o1	0.269	-0.589 (inactive)	0.697 (inactive)	-0.371 (inactive)	0.201 (inactive)	-0.376 (inactive)	-0.0154 (inactive)	1.34 (inactive)	-0.425	0.515	0.164 (inactive)	-0.163	-0.799	-0.755 (inactive)	-0.419 (inactive)	-0.202 (inactive)
C=CCNC(=O)[C@@H]1[C@H]2C(=O)O[C@H](c3ccccc3)[C@H](c3ccccc3)N2[C@H](c2ccccc2OCCO)[C@@]12C(=O)Nc1ccc(C#CCC(C(=O)OC)C(=O)OC)cc12	-0.679	1.59 (inactive)	-8.99 (active)	-25.5 (active)	2.19 (inactive)	1.86 (inactive)	0.108 (inactive)	-0.263 (inactive)	-7.28	-0.0062	1.56 (inactive)	0.343	-2.1	-3.02 (inactive)	0.0648 (inactive)	-0.246 (inactive)
CCCCN1CC=CC23O[C@@H]4/C=C\CCC(C)OC(=O)C4[C@H]2C(=O)N(CCCO)[C@@H]3C1=O (some centres undefined)	0.0917	1.04 (inactive)	0.0853 (inactive)	-0.0558 (inactive)	-0.112 (inactive)	0.487 (inactive)	0.0475 (inactive)	-0.154 (inactive)	0.79	-0.267	-0.571 (inactive)	0.214	0.544	-3.97 (inactive)	0.331 (inactive)	-0.112 (inactive)
CC#CCO[Si](C#Cc1ccccc1)(C(C)C)C(C)C	-0.112	-15.6 (active)	-0.632 (inactive)	0.108 (inactive)	0.219 (inactive)	0.201 (inactive)	-0.244 (inactive)	-0.032 (inactive)	-0.67	-0.127	0.0308 (inactive)	-0.654	-0.916	-1.19 (inactive)	0.988 (inactive)	0.598 (inactive)
CC(C)=C1C(=O)C(c2ccccc2)=C2CN3C(=O)N(CCc4ccccc4)C(=O)[C@]3(Cc3ccc(C(F)(F)F)cc3)[C@H]21	-1.09	0.908 (inactive)	-1.32 (inactive)	-0.29 (inactive)	0.799 (inactive)	0.12 (inactive)	-0.943 (inactive)	-0.633 (inactive)	-1.19	-0.213	1.05 (inactive)	-0.498	-0.503	-1.59 (inactive)	0.551 (inactive)	0.465 (inactive)
COc1ccc(C#Cc2ccc3c(c2)[C@]2(C(=O)N3)[C@H](c3ccc(OCCO)cc3)N3[C@H](c4ccccc4)[C@H](c4ccccc4)OC(=O)[C@H]3[C@@H]2C(=O)NC[C@H](O)c2ccccc2)cc1	0.0814	3.07 (inactive)	-0.883 (inactive)	-18.4 (active)	2.34 (inactive)	4.84 (inactive)	0.595 (inactive)	0.863 (inactive)	-1.08	0.18	0.47 (inactive)	0.691	-1.78	-1.01 (inactive)	-0.387 (inactive)	-0.263 (inactive)
Cc1ccc(S[C@]2(C(=O)NC(C)C)CC(=O)N(Cc3cc(C(F)(F)F)cc(C(F)(F)F)c3)[C@@H]2c2ccc(CO)cc2)cc1	-0.489	-1.33 (inactive)	0.528 (inactive)	-1.06 (inactive)	0.31 (inactive)	-0.656 (inactive)	-0.0813 (inactive)	-0.229 (inactive)	0.483	-0.0125	0.706 (inactive)	0.49	-0.938	-2.62 (inactive)	0.0619 (inactive)	0.116 (inactive)
COc1ccc([Si](C)(C)[C@@H]2[C@@H](CCO)O[C@]3(C(=O)N(Cc4cccc(NC(=O)[C@H](C)O)c4)c4ccccc43)[C@H]2C)cc1	-5.97	0.728 (inactive)	-9.06 (active)	0.554 (inactive)	1.25 (inactive)	4.9 (inactive)	0.0065 (inactive)	-0.811 (inactive)	-6.22	0.0479	0.789 (inactive)	0.755	-2.69	-5.95 (inactive)	0.214 (inactive)	-0.189 (inactive)
